Experimental data reported in the supplement of paper PMC11732987, “Enantioselective OTUD7B fragment discovery through chemoproteomics screening and high-throughput optimisation” (Communications Chemistry, 2025).

Tests used:
Assay in all cases: log2 ratio of Biotin-Ahx-Ub-VS probe labelling (fragment/DMSO); higher = less target engagement (more negative = stronger competition), active = hit call of the paper (q ≤ 0.05, log2 ratio ≤ -1)
Settings in all cases: compound concentration: 200 uM; treatment time: 3 h
USP42 = target: T1, USP42 (UniProt Q9H9J4)
T1 sequence (whole entry): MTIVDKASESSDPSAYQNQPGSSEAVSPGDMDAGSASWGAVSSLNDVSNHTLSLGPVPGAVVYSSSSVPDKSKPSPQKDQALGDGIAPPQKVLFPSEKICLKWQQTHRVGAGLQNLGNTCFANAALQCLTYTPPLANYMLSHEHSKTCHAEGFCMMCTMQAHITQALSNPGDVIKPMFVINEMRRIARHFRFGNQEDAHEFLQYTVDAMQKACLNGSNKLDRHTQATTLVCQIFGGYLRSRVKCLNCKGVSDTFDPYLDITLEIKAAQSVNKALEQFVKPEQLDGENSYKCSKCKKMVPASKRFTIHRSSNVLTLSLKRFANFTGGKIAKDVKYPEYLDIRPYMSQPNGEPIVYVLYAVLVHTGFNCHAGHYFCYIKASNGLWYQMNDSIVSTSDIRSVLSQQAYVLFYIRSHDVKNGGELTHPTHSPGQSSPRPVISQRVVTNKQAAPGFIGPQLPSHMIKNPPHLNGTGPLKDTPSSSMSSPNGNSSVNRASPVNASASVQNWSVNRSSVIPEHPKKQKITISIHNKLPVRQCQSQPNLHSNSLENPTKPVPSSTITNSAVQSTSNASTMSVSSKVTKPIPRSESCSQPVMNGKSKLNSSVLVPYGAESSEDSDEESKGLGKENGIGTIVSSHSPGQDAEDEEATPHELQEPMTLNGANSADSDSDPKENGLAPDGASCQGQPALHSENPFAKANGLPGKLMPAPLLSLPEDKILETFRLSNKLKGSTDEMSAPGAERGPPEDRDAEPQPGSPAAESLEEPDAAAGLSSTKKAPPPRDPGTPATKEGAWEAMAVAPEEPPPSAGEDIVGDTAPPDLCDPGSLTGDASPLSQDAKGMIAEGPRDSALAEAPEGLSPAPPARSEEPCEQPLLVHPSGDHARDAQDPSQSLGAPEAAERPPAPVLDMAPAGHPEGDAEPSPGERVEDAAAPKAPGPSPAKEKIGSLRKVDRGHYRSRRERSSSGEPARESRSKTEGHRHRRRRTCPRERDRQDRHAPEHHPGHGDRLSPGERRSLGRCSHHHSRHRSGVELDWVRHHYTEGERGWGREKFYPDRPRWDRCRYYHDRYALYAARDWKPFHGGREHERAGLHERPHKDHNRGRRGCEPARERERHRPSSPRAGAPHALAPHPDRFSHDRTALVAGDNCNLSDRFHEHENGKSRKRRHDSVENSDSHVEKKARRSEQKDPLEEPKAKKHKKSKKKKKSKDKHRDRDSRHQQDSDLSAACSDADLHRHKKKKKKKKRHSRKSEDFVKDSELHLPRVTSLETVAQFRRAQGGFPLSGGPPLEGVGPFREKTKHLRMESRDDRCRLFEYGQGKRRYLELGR
Method in brief: (§1)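 HEK293T lysate, 495 µg per sample in Tris/CHAPS/IGEPAL buffer with protease inhibitors, was treated in triplicate with fragment at 200 µM or vehicle for 3 h and then with Biotin-Ahx-Ub-VS at 0.5 µM final for 1 h. Labelled DUBs were NeutrAvidin-enriched, digested with LysC and trypsin, and run by diaPASEF LC-MS/MS. Spectronaut label-free quantities were global-median-normalised, and values are average log2 fragment/vehicle ratios by unpaired t-test on proteins with ≥2 unique peptides.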

USP46 = USP46 (UniProt P62068)
Chain of USP46 (P62068 whole entry): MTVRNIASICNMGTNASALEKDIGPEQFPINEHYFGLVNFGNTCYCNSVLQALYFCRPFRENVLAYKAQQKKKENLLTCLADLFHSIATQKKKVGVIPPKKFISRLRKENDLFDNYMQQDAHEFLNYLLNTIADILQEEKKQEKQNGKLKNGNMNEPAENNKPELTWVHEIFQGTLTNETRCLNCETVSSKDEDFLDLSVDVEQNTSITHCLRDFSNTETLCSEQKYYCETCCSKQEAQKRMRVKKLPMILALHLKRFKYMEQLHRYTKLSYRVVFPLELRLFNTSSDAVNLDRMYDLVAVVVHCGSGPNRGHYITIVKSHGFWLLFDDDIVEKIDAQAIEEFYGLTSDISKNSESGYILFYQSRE
Method in brief: as §1

USP47 = target: T2, USP47 (UniProt Q96K76)
T2 sequence (whole entry): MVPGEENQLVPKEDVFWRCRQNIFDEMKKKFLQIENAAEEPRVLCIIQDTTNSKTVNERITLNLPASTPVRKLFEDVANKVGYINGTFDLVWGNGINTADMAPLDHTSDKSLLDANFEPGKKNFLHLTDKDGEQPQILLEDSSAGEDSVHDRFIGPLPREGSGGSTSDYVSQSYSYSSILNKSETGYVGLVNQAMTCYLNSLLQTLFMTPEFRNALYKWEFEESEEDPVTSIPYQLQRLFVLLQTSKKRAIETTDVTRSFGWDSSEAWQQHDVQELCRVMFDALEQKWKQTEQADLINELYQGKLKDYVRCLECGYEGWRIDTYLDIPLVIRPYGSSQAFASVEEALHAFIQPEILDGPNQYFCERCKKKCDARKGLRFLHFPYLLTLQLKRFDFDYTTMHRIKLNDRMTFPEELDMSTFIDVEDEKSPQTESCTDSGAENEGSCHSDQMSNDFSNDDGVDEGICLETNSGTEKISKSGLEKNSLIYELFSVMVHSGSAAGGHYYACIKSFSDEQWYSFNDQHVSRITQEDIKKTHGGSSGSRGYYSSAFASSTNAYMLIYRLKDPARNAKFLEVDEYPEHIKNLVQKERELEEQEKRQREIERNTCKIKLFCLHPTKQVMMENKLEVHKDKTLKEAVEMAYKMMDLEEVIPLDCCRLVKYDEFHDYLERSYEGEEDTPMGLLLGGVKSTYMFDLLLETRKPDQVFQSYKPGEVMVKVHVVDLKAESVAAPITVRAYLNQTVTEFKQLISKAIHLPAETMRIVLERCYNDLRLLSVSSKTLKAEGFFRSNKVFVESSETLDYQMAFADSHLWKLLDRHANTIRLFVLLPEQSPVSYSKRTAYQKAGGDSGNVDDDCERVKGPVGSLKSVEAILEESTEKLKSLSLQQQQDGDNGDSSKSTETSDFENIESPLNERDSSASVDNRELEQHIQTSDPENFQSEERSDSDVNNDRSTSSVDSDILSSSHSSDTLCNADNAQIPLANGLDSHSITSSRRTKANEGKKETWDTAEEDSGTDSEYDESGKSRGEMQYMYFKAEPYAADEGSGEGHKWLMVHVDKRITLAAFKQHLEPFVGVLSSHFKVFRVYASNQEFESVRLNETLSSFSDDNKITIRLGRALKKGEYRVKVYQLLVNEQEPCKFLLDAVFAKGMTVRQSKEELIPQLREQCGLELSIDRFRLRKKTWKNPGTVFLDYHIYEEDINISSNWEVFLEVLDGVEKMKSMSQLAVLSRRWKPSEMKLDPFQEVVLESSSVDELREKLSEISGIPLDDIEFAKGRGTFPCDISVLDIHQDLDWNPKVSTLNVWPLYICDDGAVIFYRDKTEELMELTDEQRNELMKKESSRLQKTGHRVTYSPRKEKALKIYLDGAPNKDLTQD
Method in brief: as §1

USP48 = target: T3, USP48 (UniProt Q86UV5)
T3 sequence (whole entry): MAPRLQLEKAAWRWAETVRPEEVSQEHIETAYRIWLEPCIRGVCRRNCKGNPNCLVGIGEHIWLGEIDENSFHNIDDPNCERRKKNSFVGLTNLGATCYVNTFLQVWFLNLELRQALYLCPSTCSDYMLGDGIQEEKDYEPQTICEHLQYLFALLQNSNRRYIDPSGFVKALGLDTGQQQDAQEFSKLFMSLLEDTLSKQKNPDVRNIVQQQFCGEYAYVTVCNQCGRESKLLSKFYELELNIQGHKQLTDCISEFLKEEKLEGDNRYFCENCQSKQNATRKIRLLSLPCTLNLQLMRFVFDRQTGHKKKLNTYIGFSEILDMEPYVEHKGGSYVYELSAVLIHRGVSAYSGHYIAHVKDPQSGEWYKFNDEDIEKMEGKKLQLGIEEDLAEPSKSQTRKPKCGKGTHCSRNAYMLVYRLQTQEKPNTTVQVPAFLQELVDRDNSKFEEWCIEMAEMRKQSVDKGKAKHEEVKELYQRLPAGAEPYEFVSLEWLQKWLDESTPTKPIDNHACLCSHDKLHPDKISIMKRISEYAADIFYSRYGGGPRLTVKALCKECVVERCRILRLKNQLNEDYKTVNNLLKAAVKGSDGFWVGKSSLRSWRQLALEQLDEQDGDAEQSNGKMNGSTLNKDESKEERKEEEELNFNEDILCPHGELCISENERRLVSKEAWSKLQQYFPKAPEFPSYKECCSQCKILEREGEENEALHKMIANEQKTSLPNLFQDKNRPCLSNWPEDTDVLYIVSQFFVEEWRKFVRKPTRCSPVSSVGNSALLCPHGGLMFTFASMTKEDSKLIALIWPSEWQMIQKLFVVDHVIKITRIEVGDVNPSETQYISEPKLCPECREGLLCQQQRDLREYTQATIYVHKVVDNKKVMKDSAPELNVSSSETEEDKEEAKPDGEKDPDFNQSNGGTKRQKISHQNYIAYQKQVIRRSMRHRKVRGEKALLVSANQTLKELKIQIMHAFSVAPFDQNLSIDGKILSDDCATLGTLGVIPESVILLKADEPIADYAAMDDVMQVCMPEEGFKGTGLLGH
Method in brief: as §1

USP5 = target: T4, USP5 (UniProt P45974)
T4 sequence (whole entry): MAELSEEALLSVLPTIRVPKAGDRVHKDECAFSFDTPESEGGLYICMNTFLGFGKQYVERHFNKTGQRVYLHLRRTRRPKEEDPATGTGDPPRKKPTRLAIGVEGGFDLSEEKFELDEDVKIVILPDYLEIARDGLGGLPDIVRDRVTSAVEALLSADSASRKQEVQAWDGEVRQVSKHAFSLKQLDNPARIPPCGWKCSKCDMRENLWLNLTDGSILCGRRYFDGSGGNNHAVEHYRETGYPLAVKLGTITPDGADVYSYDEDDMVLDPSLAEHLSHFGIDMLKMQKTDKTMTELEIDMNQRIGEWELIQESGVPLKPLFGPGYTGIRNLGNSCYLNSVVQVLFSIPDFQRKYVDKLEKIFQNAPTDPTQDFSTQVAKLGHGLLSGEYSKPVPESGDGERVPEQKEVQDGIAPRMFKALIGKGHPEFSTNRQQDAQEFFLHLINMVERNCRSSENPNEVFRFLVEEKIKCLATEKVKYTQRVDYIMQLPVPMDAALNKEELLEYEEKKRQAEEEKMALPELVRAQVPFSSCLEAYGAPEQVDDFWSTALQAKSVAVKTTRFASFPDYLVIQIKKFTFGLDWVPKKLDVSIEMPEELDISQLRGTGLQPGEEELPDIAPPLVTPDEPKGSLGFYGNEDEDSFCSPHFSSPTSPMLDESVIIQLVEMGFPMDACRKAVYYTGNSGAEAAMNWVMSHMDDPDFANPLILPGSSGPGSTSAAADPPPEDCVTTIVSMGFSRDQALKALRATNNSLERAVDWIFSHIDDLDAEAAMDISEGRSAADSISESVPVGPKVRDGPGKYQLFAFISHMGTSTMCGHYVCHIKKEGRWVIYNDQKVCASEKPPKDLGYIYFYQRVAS
Method in brief: as §1

USP54 = USP54 (UniProt Q70EL1)
Chain of USP54 (Q70EL1 whole entry): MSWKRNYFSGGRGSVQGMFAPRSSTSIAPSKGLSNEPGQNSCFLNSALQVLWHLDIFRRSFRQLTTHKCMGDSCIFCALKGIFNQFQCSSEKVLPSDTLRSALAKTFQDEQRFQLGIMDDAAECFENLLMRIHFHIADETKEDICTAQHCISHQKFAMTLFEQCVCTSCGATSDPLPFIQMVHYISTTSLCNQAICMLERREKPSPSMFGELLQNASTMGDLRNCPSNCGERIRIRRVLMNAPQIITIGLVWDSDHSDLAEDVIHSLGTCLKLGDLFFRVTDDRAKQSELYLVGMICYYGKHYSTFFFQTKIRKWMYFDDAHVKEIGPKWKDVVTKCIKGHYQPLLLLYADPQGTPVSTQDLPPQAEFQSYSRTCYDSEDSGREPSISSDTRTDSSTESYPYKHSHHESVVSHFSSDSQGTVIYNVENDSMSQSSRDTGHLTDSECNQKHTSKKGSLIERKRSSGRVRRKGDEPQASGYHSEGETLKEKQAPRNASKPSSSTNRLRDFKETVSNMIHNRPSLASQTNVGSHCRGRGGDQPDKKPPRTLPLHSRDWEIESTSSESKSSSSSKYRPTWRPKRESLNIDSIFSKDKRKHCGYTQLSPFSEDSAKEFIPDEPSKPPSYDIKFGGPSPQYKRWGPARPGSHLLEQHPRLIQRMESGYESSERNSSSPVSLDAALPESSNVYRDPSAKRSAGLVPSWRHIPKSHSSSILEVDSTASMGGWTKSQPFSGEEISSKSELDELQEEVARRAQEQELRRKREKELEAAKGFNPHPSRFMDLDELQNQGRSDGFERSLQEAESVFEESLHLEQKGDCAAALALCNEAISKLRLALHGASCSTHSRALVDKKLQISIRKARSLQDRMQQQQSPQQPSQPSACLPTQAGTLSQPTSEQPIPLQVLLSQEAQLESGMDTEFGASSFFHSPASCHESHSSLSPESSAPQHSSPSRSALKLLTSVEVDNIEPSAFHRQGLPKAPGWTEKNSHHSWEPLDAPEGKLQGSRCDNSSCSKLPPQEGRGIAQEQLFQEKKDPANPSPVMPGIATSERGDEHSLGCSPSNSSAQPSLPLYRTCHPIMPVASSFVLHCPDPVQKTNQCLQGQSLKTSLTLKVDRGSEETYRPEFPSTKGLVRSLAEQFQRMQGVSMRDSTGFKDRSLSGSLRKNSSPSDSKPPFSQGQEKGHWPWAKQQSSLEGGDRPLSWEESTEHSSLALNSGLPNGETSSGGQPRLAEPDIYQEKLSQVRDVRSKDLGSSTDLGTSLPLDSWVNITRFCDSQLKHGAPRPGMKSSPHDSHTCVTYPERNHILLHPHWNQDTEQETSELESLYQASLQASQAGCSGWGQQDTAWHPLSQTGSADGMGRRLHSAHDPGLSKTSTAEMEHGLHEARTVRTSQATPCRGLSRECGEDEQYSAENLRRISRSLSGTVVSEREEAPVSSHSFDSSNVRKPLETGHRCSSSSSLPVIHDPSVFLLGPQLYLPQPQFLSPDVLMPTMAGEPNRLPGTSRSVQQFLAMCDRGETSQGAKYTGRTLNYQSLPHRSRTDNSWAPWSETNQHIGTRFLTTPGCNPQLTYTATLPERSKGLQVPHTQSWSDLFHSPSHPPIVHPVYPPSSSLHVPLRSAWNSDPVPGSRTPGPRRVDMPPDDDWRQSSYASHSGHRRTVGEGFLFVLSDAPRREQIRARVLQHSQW
Method in brief: as §1

USP7 = USP7 (UniProt Q93009)
Chain of USP7 (Q93009 whole entry, looked up): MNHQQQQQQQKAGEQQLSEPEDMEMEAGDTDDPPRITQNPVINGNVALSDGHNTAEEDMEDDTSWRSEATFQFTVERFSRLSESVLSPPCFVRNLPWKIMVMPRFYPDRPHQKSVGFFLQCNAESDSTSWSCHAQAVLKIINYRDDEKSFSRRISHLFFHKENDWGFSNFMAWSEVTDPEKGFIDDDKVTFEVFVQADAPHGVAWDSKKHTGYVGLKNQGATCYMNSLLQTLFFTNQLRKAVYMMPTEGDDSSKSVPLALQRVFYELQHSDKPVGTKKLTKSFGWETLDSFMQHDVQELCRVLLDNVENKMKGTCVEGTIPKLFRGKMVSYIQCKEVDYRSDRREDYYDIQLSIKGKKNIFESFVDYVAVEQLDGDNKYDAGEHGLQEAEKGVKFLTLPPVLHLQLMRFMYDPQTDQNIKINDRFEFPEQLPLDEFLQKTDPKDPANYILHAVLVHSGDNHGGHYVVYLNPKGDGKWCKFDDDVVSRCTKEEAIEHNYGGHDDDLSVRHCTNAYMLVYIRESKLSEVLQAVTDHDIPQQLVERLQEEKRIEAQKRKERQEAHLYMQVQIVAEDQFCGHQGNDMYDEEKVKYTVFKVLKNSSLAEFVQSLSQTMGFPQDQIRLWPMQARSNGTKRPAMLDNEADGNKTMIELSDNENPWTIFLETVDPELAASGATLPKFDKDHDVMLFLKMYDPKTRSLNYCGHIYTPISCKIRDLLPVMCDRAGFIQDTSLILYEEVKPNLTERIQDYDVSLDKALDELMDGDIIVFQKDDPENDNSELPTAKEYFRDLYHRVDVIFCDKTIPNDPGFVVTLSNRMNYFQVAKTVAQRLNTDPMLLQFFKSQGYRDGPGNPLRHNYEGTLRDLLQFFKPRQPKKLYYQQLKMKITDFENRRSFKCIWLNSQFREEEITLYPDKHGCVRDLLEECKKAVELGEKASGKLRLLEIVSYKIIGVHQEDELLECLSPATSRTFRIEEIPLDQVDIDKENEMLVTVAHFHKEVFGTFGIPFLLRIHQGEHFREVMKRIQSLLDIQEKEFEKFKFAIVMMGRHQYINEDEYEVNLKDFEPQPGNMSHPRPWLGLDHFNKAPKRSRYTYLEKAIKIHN
Method in brief: as §1

USP8 = target: T5, USP8 (UniProt P40818)
T5 sequence (whole entry): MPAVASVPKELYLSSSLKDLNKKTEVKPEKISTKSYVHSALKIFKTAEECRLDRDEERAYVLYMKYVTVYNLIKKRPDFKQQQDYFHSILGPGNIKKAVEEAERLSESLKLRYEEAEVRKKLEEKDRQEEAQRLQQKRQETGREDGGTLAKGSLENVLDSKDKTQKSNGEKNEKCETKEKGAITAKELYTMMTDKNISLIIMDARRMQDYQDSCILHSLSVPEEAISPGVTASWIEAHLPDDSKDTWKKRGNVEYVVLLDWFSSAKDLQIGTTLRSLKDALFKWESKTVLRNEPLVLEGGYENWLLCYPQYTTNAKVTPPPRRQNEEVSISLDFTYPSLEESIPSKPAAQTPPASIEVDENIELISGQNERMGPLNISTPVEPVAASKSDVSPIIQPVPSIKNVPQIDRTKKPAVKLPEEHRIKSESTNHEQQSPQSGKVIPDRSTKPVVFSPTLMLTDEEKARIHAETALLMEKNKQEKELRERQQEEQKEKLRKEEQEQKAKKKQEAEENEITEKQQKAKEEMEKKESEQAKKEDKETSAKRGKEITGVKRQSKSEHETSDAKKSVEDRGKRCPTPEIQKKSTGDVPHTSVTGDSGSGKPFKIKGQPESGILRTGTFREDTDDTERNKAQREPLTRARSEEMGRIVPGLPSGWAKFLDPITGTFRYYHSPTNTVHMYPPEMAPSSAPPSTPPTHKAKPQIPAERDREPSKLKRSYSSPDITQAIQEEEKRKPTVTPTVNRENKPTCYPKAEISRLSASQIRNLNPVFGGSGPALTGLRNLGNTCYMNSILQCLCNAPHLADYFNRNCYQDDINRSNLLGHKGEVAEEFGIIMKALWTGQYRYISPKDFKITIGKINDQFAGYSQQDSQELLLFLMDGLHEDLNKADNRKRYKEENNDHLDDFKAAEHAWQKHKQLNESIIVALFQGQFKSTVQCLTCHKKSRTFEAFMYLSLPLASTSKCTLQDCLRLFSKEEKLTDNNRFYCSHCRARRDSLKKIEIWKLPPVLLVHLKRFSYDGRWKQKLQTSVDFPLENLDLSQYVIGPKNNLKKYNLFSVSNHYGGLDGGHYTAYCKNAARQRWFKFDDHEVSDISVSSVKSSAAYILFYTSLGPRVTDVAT
Method in brief: as §1

Measured: log2 ratio of Biotin-Ahx-Ub-VS probe labelling

O=C(CCl)N1CCCN(C(=O)c2ccc(Cl)cc2)CC1
active: USP48 -1.16 | USP7 -1.18
inactive: USP42 -0.0422 | USP46 -0.129 | USP47 -0.76 | USP5 0.0155 | USP54 0.842 | USP8 -0.354
